AC50 and outcome data for 14 compounds are collected here from PubChem BioAssay (EPA / NIEHS).

Assay [1] deals with Neuropeptide Y receptor type 2 (Homo sapiens) (UniProt P49146). In words: NVS_GPCR_hNPY2: NovaScreen (NVS) G Protein-Coupled Receptor Assay for human Neuropeptide Receptor Y2 (NPY2) (AID 2283277). The method in brief: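 Radioligand binding on membranes extracted from SK-N-MC cells, cell-free, read 1 h after dosing by filter-based scintillation counting. Loss of signal vs DMSO. Primary screen in duplicate at 25 uM; actives followed up in concentration-response up to 50 uM.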

The target of assay [2] is human Purinergic Receptor P2Y, P2RY1 (gene 5028) (UniProt P47900). In words: NVS_GPCR_hPY2: NovaScreen (NVS) G Protein-Coupled Receptor Assay for human Purinergic Receptor P2Y (AID 2283281). The method in brief:
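Cell-free radioligand binding using U937-derived protein, 1 h after dosing, filter-based scintillation counting. Screened in duplicate at 25 uM; actives rerun as concentration-response up to 50 uM; loss of signal versus DMSO.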

Assay [3] has as its target human Endothelin Receptor Type B (ETB), EDNRB (gene 1910) (UniProt P24530). In words: NVS_GPCR_hETB: NovaScreen (NVS) G Protein-Coupled Receptor Assay for human Endothelin Receptor Type B (ETB) (AID 2283267). The method in brief: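 Human astrocytoma cell membranes; radioligand competitive binding read by filter scintillation counting 4 hours after dosing. Single-concentration duplicate screen at 25 uM, then singleton concentration-response up to 50 uM; loss of signal versus DMSO.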

Assay [4] deals with Muscarinic acetylcholine receptor M2 (Homo sapiens) (UniProt P08172). As to the kind of experiment: NVS_GPCR_hM2: NovaScreen (NVS) G Protein-Coupled Receptor Assay for human Muscarinic, M2 Receptor (AID 2283273). The method in brief: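 Cell-free radioligand binding using membranes from CHO cells expressing the receptor; filter-based scintillation counting after 1 hour of compound exposure. Loss of specific binding relative to DMSO baseline; primary screen at 25 uM in duplicate, actives then run in concentration series.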

For assay [5], the target named is human Muscarinic, M4 Receptor, CHRM4 (gene 1132) (UniProt P08173). In words: NVS_GPCR_hM4: NovaScreen (NVS) G Protein-Coupled Receptor Assay for human Muscarinic, M4 Receptor (AID 2283274). The method in brief: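 Cell-free radioligand displacement using CHO-derived human M4 receptor protein, 1 h after dosing; bound radioactivity by filtration and scintillation counting. Primary screen single 25 uM duplicate, actives followed in concentration series.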

The target of assay [6] is Muscarinic acetylcholine receptor M1 (Homo sapiens) (UniProt P11229). In words: NVS_GPCR_hM1: NovaScreen (NVS) G Protein-Coupled Receptor Assay for human Muscarinic, M1 Receptor (AID 2283270). The procedure, abridged:
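Cell-free radioligand displacement using membrane protein extracted from CHO cells, read by filter-based scintillation counting 1 h after dosing. Loss of bound signal fitted versus DMSO; primary screen single concentration 25 uM in duplicate, actives followed by concentration series.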

Assay [7] deals with Muscarinic acetylcholine receptor M3 (Homo sapiens) (UniProt P20309). As to the kind of experiment: NVS_GPCR_hM3: NovaScreen (NVS) G Protein-Coupled Receptor Assay for human Muscarinic, M3 Receptor (AID 2283272). The method in brief:
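Radioligand displacement binding on human M3 receptor in CHO-derived membranes, 1 h incubation, filter-based scintillation counting. Primary screen in duplicate at 25 uM; actives followed up in concentration series; loss of signal versus DMSO.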

Assay [8] has as its target Muscarinic acetylcholine receptor M5 (Homo sapiens) (UniProt P08912). In words: NVS_GPCR_hM5: NovaScreen (NVS) G Protein-Coupled Receptor Assay for human Muscarinic, M5 Receptor (AID 2283275). The procedure, abridged:
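Radioligand displacement on CHO-derived membrane preparations, 1 h, filter-based scintillation counting. Single-concentration duplicate screen at 25 uM; hits (e.g. 30% inhibition) retested in singleton concentration-response up to 50 uM. Loss of binding fitted versus DMSO.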

In assay [9] the target is D(1A) dopamine receptor (Homo sapiens) (UniProt P21728). As to the kind of experiment: NVS_GPCR_hDRD1: NovaScreen (NVS) G Protein-Coupled Receptor Assay for human Dopamine Receptor D1 (DRD1) (AID 2283269). The procedure, abridged: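 Cell-free competition with radioligand, filter-trapped and scintillation-counted 1 h post-dose, using HEK293-derived human D1 preparation. Duplicate single-point testing at 25 uM first, then concentration series for actives; DMSO served as baseline, loss-of-signal scored.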

Assay [10] concerns the target human Neurokinin, NK2 Receptor, TACR2 (gene 6865) (UniProt P21452). As to the kind of experiment: NVS_GPCR_hNK2: NovaScreen (NVS) G Protein-Coupled Receptor Assay for human Neurokinin, NK2 Receptor (AID 2283278).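 Note: actives reduce bound radioligand signal relative to DMSO baseline.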 The method in brief: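 Cell-free radioligand binding using receptor protein extracted from CHO cells; readings taken 4 hours after chemical dosing by filter-based scintillation counting. Primary screen ran single concentration (25 uM) in duplicate; actives followed up in concentration series, loss-of-signal versus DMSO baseline.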

For assay [11], the target named is mouse Cholecystokinin, CCK1 Receptor (CCKA), Cckar (gene 12425) (UniProt O08786). As to the kind of experiment: NVS_GPCR_mCCKAPeripheral: NovaScreen (NVS) G Protein-Coupled Receptor Assay for mouse Cholecystokinin, CCK1 Receptor (CCKA) (AID 2283285). The procedure, abridged: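 Radioligand competitive displacement on mouse pancreatic membranes, 2 h incubation; filter-based scintillation counting, loss of signal versus DMSO. Single-concentration screen at 25 uM in duplicate, actives retested in concentration-response up to 50 uM.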

The target of assay [12] is rat Serotonin, 5-Hydroxytryptamine Receptor 1 (5HT1), Non-Selective Binding, Htr1a (gene 24473) (UniProt P19327). In words: NVS_GPCR_r5HT1_NonSelective: NovaScreen (NVS) G Protein-Coupled Receptor Assay for rat Serotonin, 5-Hydroxytryptamine Receptor 1 (5HT1), Non-Selective Binding (AID 2283286). The method in brief:
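Rat cortical membranes, radioligand displacement, 1 h incubation, read by filter scintillation. Primary screen in duplicate at 25 uM. Hits (e.g. ≥30% inhibition) went to concentration-response up to 50 uM, fitted as loss of binding versus DMSO.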

Assay [13] has as its target human Histamine 1 Receptor (H1), HRH1 (gene 3269) (UniProt P35367). As to the kind of experiment: NVS_GPCR_hH1: NovaScreen (NVS) G Protein-Coupled Receptor Assay for human Histamine 1 Receptor (H1) (AID 2283268). The procedure, abridged:
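Cell-free radioligand displacement at human H1 receptor, 1 h, filter scintillation counting; primary screen 25 uM in duplicate, hits in concentration series; loss of binding fitted vs DMSO.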

The target of assay [14] is human Neuropeptide Receptor Y1 (NPY1), NPY1R (gene 4886) (UniProt P25929). As to the kind of experiment: NVS_GPCR_hNPY1: NovaScreen (NVS) G Protein-Coupled Receptor Assay for human Neuropeptide Receptor Y1 (NPY1) (AID 2283276). The procedure, abridged: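 Cell-free radioligand binding using receptor extracted from SK-N-MC cells, 1 h incubation, filter-based scintillation counting. Primary screen single concentration 25 uM in duplicate; actives followed in concentration series. Loss of bound signal scored versus DMSO.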

Assay [15] deals with human Thromboxane A2 Receptor (TXA2), TBXA2R (gene 6915) (UniProt P21731). In words: NVS_GPCR_hTXA2: NovaScreen (NVS) G Protein-Coupled Receptor Assay for human Thromboxane A2 Receptor (TXA2) (AID 2283282).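 Note: actives reduce bound radioligand signal relative to DMSO baseline.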 The procedure, abridged:
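Cell-free radioligand binding on membrane protein from human platelets; radioligand displacement read by filter-based scintillation counting after 1 h. Primary screen in duplicate at 25 uM, actives then run in concentration series; loss of signal versus DMSO.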

Assay [16] concerns the target human Neurotensin Receptor (NTS), NTSR1 (gene 4923) (UniProt P30989). As to the kind of experiment: NVS_GPCR_hNTS: NovaScreen (NVS) G Protein-Coupled Receptor Assay for human Neurotensin Receptor (NTS) (AID 2283279). The method in brief: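 Radioligand displacement on human NTSR1 protein from CHO cells, cell-free, 1 h, filter-based scintillation counting. Primary screen at 25 uM in duplicate; hits rerun in concentration-response up to 50 uM.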

In assay [17] the target is human Leukotriene B4 Receptor 1 (LTB4-BLT1), LTB4R (gene 1241) (UniProt Q15722). As to the kind of experiment: NVS_GPCR_hLTB4_BLT1: NovaScreen (NVS) G Protein-Coupled Receptor Assay for human Leukotriene B4 Receptor 1 (LTB4-BLT1) (AID 2283271). The procedure, abridged:
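Radioligand displacement binding on receptor extracted from human neutrophils, cell-free, 1 h after dosing; filter-based scintillation counting. Primary screen in duplicate at 25 uM, actives retested in concentration-response up to 50 uM; loss of signal versus DMSO.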

For assay [18], the target named is human Orphanin, Opioid Related Nociceptin Receptor 1 (ORL1), OPRL1 (gene 4987) (UniProt P41146). In words: NVS_GPCR_hORL1: NovaScreen (NVS) G Protein-Coupled Receptor Assay for human Orphanin, Opioid Related Nociceptin Receptor 1 (ORL1) (AID 2283283). The method in brief: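 Filter-based radioligand displacement with receptor extracted from HEK293 cells, read 1 hour after dosing by scintillation counting. Duplicate single-point screen at 25 uM; qualifying chemicals then run in concentration-response to 50 uM, analysed relative to DMSO.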

The target in assay [19] is human Vasopressin 1A Receptor (V1A), AVPR1A (gene 552) (UniProt P37288). In words: NVS_GPCR_hV1A: NovaScreen (NVS) G Protein-Coupled Receptor Assay for human Vasopressin 1A Receptor (V1A) (AID 2283284). The procedure, abridged:
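Cell-free radioligand displacement on human platelet preparations, 1.5 h incubation, filter-based scintillation counting. Chemicals first tested in duplicate at 25 uM; actives then run in concentration-response up to 50 uM, loss of signal fitted against DMSO.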

Each structure is given as a SMILES string. Records with an inconclusive call do not appear. Calls of active or inactive are those of the source. Rule for the calls: active = hit-call score of the fitted dose curve at least 0.9, where 1 is the maximum; inconclusive = response in the unintended direction; inactive = score below 0.9.

Sequence of human Neurokinin, NK2 Receptor, TACR2 (gene 6865) (P21452 whole entry, looked up): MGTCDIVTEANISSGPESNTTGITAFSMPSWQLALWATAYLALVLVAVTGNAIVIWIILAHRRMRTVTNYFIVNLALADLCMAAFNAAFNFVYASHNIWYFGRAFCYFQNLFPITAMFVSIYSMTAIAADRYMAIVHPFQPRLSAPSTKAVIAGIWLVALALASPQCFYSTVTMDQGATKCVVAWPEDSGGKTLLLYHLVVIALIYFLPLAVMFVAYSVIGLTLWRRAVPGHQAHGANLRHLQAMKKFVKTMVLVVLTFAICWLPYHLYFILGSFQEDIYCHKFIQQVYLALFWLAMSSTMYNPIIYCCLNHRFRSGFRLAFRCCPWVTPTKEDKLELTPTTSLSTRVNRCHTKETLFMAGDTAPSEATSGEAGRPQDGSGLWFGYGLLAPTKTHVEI
Sequence of human Muscarinic, M4 Receptor, CHRM4 (gene 1132) (P08173 whole entry, looked up): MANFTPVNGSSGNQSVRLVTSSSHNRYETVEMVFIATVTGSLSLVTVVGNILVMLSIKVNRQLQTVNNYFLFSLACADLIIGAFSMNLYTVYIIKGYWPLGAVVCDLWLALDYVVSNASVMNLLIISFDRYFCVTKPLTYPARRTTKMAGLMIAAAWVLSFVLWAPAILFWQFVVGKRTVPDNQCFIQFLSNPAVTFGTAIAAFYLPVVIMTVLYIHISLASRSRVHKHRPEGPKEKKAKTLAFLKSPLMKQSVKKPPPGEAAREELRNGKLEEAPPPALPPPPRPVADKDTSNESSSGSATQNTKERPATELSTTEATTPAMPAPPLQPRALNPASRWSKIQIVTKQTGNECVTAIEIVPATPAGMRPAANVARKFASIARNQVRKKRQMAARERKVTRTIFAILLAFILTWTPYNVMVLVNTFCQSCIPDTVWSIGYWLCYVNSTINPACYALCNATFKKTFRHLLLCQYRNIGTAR
Sequence of Neuropeptide Y receptor type 2 (Homo sapiens) (P49146 whole entry, looked up): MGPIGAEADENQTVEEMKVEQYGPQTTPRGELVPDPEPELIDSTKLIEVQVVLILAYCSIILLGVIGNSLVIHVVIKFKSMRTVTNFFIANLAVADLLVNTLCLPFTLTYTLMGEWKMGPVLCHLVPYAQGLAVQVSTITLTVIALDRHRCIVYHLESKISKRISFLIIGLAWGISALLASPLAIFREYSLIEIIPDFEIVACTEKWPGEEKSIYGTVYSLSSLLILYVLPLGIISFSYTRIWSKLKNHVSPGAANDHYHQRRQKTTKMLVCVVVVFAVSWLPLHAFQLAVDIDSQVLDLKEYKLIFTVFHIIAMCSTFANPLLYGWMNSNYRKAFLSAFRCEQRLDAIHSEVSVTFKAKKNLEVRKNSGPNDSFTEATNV
Sequence of Muscarinic acetylcholine receptor M2 (Homo sapiens) (P08172 whole entry, looked up): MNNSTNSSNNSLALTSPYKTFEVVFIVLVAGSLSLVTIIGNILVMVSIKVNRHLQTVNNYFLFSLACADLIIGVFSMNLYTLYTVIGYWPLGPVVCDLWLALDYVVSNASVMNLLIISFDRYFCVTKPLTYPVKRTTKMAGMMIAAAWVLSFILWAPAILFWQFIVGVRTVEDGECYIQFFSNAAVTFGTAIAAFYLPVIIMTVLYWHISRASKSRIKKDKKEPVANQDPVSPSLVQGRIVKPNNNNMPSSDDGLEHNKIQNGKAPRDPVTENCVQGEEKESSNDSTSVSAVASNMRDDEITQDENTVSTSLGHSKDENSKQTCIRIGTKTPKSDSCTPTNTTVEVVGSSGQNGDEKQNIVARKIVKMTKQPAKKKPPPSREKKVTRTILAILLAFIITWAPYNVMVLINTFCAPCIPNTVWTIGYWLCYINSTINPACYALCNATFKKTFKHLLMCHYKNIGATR
Sequence of human Purinergic Receptor P2Y, P2RY1 (gene 5028) (P47900 whole entry, looked up): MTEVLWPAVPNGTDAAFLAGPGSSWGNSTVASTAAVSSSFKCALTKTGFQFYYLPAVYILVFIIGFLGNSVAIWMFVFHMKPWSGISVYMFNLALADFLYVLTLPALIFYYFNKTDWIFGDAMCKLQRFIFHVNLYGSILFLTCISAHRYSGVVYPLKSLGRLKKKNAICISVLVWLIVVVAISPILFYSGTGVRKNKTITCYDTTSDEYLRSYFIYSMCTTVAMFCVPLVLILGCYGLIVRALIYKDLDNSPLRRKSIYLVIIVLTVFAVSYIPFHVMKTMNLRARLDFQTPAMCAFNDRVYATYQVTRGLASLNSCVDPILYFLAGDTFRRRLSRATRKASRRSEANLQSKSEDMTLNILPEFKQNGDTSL
Sequence of D(1A) dopamine receptor (Homo sapiens) (P21728 whole entry, looked up): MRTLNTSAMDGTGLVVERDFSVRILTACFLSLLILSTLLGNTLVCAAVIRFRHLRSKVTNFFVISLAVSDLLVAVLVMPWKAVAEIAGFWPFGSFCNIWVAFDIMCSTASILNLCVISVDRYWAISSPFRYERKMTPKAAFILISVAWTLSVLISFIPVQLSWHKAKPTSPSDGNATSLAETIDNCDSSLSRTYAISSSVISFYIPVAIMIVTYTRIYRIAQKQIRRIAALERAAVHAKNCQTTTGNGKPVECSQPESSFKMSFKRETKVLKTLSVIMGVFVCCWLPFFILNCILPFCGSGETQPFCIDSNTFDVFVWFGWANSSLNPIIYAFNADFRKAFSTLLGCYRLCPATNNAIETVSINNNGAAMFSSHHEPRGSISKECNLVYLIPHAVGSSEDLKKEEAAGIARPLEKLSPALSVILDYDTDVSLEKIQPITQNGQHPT
Sequence of rat Serotonin, 5-Hydroxytryptamine Receptor 1 (5HT1), Non-Selective Binding, Htr1a (gene 24473) (P19327 whole entry, looked up): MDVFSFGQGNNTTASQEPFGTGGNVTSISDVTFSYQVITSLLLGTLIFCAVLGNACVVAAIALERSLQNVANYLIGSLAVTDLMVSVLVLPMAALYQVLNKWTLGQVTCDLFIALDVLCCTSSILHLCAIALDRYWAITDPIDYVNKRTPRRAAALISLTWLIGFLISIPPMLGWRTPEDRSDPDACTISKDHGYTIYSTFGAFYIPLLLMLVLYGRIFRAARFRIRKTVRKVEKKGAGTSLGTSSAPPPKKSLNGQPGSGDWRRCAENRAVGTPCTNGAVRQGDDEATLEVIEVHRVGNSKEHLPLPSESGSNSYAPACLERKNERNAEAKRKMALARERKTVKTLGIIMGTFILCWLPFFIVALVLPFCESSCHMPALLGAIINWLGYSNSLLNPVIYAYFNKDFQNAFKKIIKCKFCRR
Sequence of human Neurotensin Receptor (NTS), NTSR1 (gene 4923) (P30989 whole entry, looked up): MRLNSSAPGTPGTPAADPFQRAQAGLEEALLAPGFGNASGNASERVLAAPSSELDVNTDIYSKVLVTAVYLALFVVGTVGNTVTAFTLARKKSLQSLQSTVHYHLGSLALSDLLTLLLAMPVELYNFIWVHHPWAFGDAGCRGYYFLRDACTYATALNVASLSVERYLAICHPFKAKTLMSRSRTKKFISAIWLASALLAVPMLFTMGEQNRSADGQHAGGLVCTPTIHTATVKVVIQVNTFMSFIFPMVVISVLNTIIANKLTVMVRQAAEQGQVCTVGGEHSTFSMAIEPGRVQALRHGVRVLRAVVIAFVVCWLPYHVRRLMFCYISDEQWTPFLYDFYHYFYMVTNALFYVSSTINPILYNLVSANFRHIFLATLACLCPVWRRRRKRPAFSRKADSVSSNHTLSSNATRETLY
Sequence of human Histamine 1 Receptor (H1), HRH1 (gene 3269) (P35367 whole entry, looked up): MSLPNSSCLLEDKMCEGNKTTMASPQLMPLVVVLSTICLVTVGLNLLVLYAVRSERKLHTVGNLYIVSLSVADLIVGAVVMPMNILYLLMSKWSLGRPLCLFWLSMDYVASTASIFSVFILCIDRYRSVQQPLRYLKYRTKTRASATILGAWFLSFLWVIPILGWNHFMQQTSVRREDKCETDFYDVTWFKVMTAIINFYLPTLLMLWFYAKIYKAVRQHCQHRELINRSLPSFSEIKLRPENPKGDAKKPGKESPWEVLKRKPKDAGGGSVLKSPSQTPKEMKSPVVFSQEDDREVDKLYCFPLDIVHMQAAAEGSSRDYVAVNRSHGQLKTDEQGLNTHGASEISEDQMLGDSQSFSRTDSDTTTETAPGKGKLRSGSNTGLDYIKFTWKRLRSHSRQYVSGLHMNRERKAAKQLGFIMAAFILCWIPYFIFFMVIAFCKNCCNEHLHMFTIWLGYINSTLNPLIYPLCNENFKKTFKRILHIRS
Sequence of human Neuropeptide Receptor Y1 (NPY1), NPY1R (gene 4886) (P25929 whole entry, looked up): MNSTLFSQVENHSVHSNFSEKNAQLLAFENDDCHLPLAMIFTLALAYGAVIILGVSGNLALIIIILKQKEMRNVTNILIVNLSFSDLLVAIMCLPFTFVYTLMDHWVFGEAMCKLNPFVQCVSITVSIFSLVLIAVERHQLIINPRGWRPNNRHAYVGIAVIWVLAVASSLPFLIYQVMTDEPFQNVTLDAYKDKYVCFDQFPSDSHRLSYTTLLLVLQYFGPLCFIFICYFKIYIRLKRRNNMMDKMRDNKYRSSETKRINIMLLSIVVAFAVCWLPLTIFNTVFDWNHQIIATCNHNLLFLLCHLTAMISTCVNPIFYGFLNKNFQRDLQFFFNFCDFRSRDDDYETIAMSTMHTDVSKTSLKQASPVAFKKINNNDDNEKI
Sequence of human Thromboxane A2 Receptor (TXA2), TBXA2R (gene 6915) (P21731 whole entry, looked up): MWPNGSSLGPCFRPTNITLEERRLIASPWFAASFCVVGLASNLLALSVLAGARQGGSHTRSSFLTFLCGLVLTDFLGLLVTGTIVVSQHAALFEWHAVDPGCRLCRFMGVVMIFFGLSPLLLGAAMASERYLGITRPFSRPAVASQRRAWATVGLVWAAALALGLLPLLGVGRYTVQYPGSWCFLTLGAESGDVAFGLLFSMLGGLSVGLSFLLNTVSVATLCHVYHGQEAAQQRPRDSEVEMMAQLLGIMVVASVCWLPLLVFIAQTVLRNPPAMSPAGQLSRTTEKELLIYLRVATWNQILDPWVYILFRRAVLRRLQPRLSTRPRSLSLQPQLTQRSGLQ

For the compound `CCCCCCCCCCCC(=O)OC`, the AC50 (commonly the concentration at which the activity in the assay is half-maximal) in assay [1] was 6.92 µM (active). Besides, in assay [2], the compound was classed as inactive.
Turning to `CCCCc1ccc2c(n1)[C@@H](c1ccc(OC)cc1C[C@H](C)C(=O)O)[C@H](C(=O)O)[C@H]2c1ccc2c(c1)OCO2`, the AC50 in [3] is 0.00361 µM (active).
On to `C[C@]12C=CC(=O)C=C1CC[C@@H]1[C@@H]2C(=O)C[C@@]2(C)[C@H]1CC[C@]2(O)C(=O)CO`, for which the AC50 in [4] was 15 µM (active); in [5] it was 25 µM (active).
As for `Cc1nc(-c2ccc3c(c2)CCN(CCC2CCC(NC(=O)/C=C/c4ccc(F)cc4)CC2)CC3)no1` (centres undefined), the figures for the AC50 in [6], in [4] and in [5] were 0.148 µM (active), 0.0463 µM (active) and 0.123 µM (active), respectively. The result in assay [7] and in assay [8] was inactive.
Take `O=C(N[C@@H](Cc1ccccc1)[C@@H](O)C(=O)N1C[C@@H](O)[C@@H](O)C1)c1cc2cc(Cl)ccc2[nH]1`: the compound was classed as inactive in assay [9] and in assay [5]. The AC50 is 22.6 µM (active) in assay [10] and 11.9 µM (active) in assay [11].
As to `CCOc1ccc2c(c1)C(C)=CC(C)(C)N2`, the compound was classed as inactive in assay [10].
As for `CC(=O)OC/C=C(\C)CCC=C(C)C`, in [1], the result was inactive.
Regarding `Nc1ccccc1N`, in assay [12], the compound was called inactive.
Turning to `NC(=O)Cn1c(=O)cc(CCN2CCN(c3nccc4sccc34)CC2)c2ccc(F)cc21`, the AC50 in assay [13] is 0.199 µM (active); in assay [9] it was 0.00708 µM (active); in [14] it was 9.95 µM (active); in assay [10], 33.7 µM (active); in assay [12], 0.47 µM (active).
With `C[Si]1(C)O[Si](C)(C)O[Si](C)(C)O[Si](C)(C)O1`, in assay [15], the compound was called inactive.
On to `NCCO`, for which, in assay [16], the AC50 is 37.9 µM (active).
Turning to `Cc1ccc(Cl)cc1`, the outcome in [1] was inactive.
`CCOC(=O)CCC(=O)OCC`: the result in assay [13], in [4], in [1], in assay [10], in [2] and in [18] was inactive. The AC50 in [17] was 25 µM (active).
With `Cc1cccc(C)c1O`, the compound was called inactive in assay [16] and in assay [19].
